The results in this text go back to PubChem BioAssay (NCATS).

Structures are written as SMILES. Several values for one entry are separate records, joined by “and”; a condition that tells them apart may be missing. Equal values may be shown once. Records with an inconclusive call do not appear. Activity calls are given as the source filed them. Unless noted, the call rests on the fitted dose curve; in most records, active means well fitted curve in the direction sought with a large enough effect; inconclusive means small, poorly fitted or top-dose-only effect, or another doubt; inactive means no such curve, though single readings can be large; an effect the other way counts as inactive or inconclusive.

One experiment deals with Tov112D. Nature of the experiment: Primary qHTS to identify gynecologic anti-cancer compounds using libraries of approved drugs and bioactive compounds (AID 1345084). Further: nearly all actives have a fitted effect of over 55% in size. Further: potency means the concentration at half of the fitted maximal effect. Particulars: Gynecologic cancer cell panel viability, ATPlite luminescence, 48 h; series mostly up to 57.5 µM. In short, it runs like this:
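Cells, 1,000 per well, were allowed to settle for 16 h at 37 C before compound addition. Five concentrations were tested for 48 h, and viability was read by ATPlite luminescence after 15 min at room temperature.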
In general terms: In qHTS, concentration-response curves come from the screen itself.

Experiment [1] can be described thus: Drug repurposing screens with cells derived from glioblastoma tumor samples (AID 1345199). Further: nearly all actives have a fitted effect of over 40% in size. Further: potency means the concentration at half of the fitted maximal effect. On activity, negative = cell killing: on the % scale 0 is the no-effect control and ±100 the full control effect. The conditions noted are these: GBM patient neurospheres viability, ATP luminescence, 48 h. In short, it runs like this: (§1)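 Primary testing used CD133+ neurospheres from four GBM patients, seven concentrations, 48 h exposure and ATP-based viability; confirmation added three slower-growing patient lines.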

The nature of experiment [2]: qHTS assay to identify inhibitors of the type 1 interferon - major histocompatibility complex class I in skeletal muscle: Counter screen cell viability and HiBit confirmation (AID 1347412). Further: nearly all actives have a fitted effect of over 60% in size. Further: potency means the concentration at half of the fitted maximal effect. The conditions noted are these: iHSKM muscle cells + IFN-b, HiBiT or CellTiter-Glo, 24 h; Potency: HiBiT; Viability, at 45.9 µM (top of the series). In a few lines:
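After 24 h with human IFN-beta (4 ng/ml) and compound titrations (top 46 uM final, 1:3, 12 points), HLA-B HiBit myoblasts were lysed for either Nano-Glo HiBiT luminescence or CellTiter Glo viability on paired plates.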

Experiment [3] addresses Nuclear receptor subfamily 1 group I member 2 (Rattus norvegicus) (UniProt Q9R1A7). Kind of experiment: qHTS assay for small molecule activators of the rat pregnane X receptor (rPXR) signaling pathway (AID 651751; call rule not given here; further: 0% is about no effect). The conditions noted are these: rPXR reporter cells, luciferase (One-Glo), 24 h.
A short description of experiment [4]: qHTS assay for small molecule activators of the human pregnane X receptor (PXR) signaling pathway (AID 720659; call rule not given here; further: 0% is about no effect).
Another experiment concerns astro. Nature of the experiment: Drug repurposing screens with cells derived from glioblastoma tumor samples (AID 1345199). Further: nearly all actives have a fitted effect of over 40% in size. Further: potency means the concentration at half of the fitted maximal effect. On activity, negative = cell killing: on the % scale 0 is the no-effect control and ±100 the full control effect. Particulars: viability, ATP luminescence, 48 h; series mostly up to 45.9 µM. In short, it runs like this:
as §1

Where [5] appears, read: at 46.1 µM (top of the series), tumour line C.
Setting [6] is: at 45.9 µM (top of the series), tumour line B.
Setting [7] is: at 45.9 µM (top of the series), tumour line D.
[8] abbreviates: at 46 µM (top of the series), tumour line A.
[9] abbreviates: at 20 µM (top of the series), tumour line C.

Chain of Nuclear receptor subfamily 1 group I member 2 (Rattus norvegicus) (Q9R1A7 whole entry, looked up): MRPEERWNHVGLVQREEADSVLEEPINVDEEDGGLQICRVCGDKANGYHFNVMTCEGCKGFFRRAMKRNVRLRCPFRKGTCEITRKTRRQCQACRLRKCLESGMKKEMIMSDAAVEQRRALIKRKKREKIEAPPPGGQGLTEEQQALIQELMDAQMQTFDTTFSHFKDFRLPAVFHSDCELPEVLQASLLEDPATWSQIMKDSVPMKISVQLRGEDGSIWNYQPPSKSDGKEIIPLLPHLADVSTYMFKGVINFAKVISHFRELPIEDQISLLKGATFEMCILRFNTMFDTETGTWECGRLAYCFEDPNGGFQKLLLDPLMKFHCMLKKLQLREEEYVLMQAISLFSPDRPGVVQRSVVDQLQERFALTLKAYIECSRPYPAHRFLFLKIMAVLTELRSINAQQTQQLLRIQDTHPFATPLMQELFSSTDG

With `OCCN1CCN(CCCN2c3ccccc3Sc3ccc(C(F)(F)F)cc32)CC1`, the Potency result (in the experiment on Tov112D; in experiment [2]) was “inactive” throughout. The activity, negative = cell killing in experiment [1] (setting [5]) is -28.6% (inactive). Also, the Potency in experiment [1] (tumour line A) is 1.26 µM (active); in experiment [1] (tumour line D) it was 10 µM (active).

For `Cn1c(=O)c2c(ncn2C)n(C)c1=O`, the Potency entry in the experiment on Tov112D was “inactive”. Moreover, the activity, negative = cell killing is -15% (inactive) in experiment [1] (setting [6]), -11.6% (inactive) in experiment [1] (setting [7]), -31.4% (inactive) in experiment [1] (setting [8]) and -0.268% (inactive) in experiment [1] (setting [5]). Also, the max response in experiment [3] was 0.943% (inactive) and 1.54% (inactive). Also, in experiment [4], the call was inactive.

`COc1cc2nc(N(C)CCCNC(=O)C3CCCO3)nc(N)c2cc1OC` (configuration not stated): the Potency entry in the experiment with Tov112D and in the experiment on astro was “inactive” each time. The activity, negative = cell killing in experiment [1] (setting [9]) is -6.33% (inactive); in experiment [1] (at 21.2 µM (top of the series), tumour line B) it was -6.29% (inactive); in experiment [1] (at 21.2 µM (top of the series), tumour line D), 7.29% (inactive).

For `Cc1cnc(C(=O)NCCc2ccc(S(=O)(=O)NC(=O)NC3CCCCC3)cc2)cn1`, the Potency result in the experiment with Tov112D and with astro was “inactive” in each case. The activity, negative = cell killing in experiment [1] (setting [6]) was -8.45% (inactive); in experiment [1] (setting [7]), -17.1% (inactive); in experiment [1] (setting [5]) it was 18% (inactive).

`O=C(Nc1ccc([N+](=O)[O-])cc1Cl)c1cc(Cl)ccc1O`: the Potency was 2 µM (active) with Tov112D and 0.282 µM (active) in the experiment on astro. The max response in experiment [3] is -12.4% (inactive). Besides, the molecule was called inactive in experiment [4].

With `Nc1c2c(nc3ccccc13)CCCC2`, in the experiment with Tov112D, the Potency result was “inactive”. Besides, the activity, negative = cell killing in experiment [1] (setting [6]) was 1.31% (inactive); in experiment [1] (setting [5]), -23.5% (inactive). In experiment [1] (tumour line A), the Potency is 20 µM (active). Moreover, in experiment [3], the max response was 4.58% (inactive). Also, the outcome in experiment [4] was inactive.

Turning to `C[C@@H]1CC(=O)NN=C1c1ccc(NN=C(C#N)C#N)cc1`, the Potency entry in the experiment on Tov112D and in the experiment with astro was “inactive” in each case. The activity, negative = cell killing in experiment [1] (setting [6]) was -23.8% (inactive); in experiment [1] (setting [5]), -26.3% (inactive).

For the molecule `Nc1ccn([C@H]2CC[C@@H](CO)O2)c(=O)n1`, in the experiment on Tov112D, the Potency entry was “inactive”. The activity, negative = cell killing in experiment [1] (setting [6]) is -3.23% (inactive); in experiment [1] (setting [7]), -22.8% (inactive); in experiment [1] (setting [5]), -9.64% (inactive). For the same molecule, the max response in experiment [3] was 4.04% (inactive) and 0.741% (inactive). For the same molecule, in experiment [4], the molecule was classed as inactive.

In the case of `O=c1c(-c2ccc(O)cc2)coc2cc(O)cc(O)c12`, the activity, negative = cell killing in experiment [1] (setting [5]) is -25.8% (inactive). Besides, the max response in experiment [3] was -0.208% (inactive) and 4.35% (inactive).

Consider `CC(C)Cc1ccc(C(C)C(=O)O)cc1` (configuration not stated), for which the Potency entry in the experiment on Tov112D is “inactive”. Further, the activity, negative = cell killing in experiment [1] (setting [6]) was -11.8% (inactive); in experiment [1] (setting [7]) it was -6.13% (inactive); in experiment [1] (setting [8]), -21.1% (inactive); in experiment [1] (setting [5]), -7.76% (inactive). In experiment [4], the molecule was classed as inactive.

Take `COc1cc2nc(N3CCN(C(=O)c4ccco4)CC3)nc(N)c2cc1OC`: the Potency entry in the experiment on Tov112D was “inactive”. For the same molecule, the Potency in the experiment with astro is 25.1 µM (active).

Consider `CCOC(=O)c1ncn2c1CN(C)C(=O)c1cc(F)ccc1-2`, for which the Potency entry in the experiment on Tov112D and with astro was “inactive” throughout. For the same molecule, the activity, negative = cell killing in experiment [1] (setting [6]) was -16% (inactive); in experiment [1] (setting [7]) it was 3.15% (inactive); in experiment [1] (setting [5]), 4.97% (inactive).

On to `Cn1cnc2c1c(=O)[nH]c(=O)n2C`, for which the Potency result in the experiment on Tov112D is “inactive”. Also, the activity, negative = cell killing in experiment [1] (setting [6]) is 0.295% (inactive); in experiment [1] (setting [7]) it was -15.5% (inactive); in experiment [1] (setting [5]), 1.28% (inactive). The max response in experiment [3] is 2.94% (inactive).

`Fc1ccc([C@@H]2CCNC[C@H]2COc2ccc3c(c2)OCO3)cc1`: the Potency result (with Tov112D; in experiment [2]) was “inactive” throughout.

Turning to `O=C1c2c(O)ccc(O)c2C(=O)c2c(NCCNCCO)ccc(NCCNCCO)c21`, in experiment [1] (setting [9]), the activity, negative = cell killing is -23.1% (inactive). Further, the Potency in experiment [1] (tumour line A) was 3.98 µM (active); in experiment [1] (tumour line B), 8.91 µM (active); in experiment [1] (tumour line D), 5.62 µM (active); with astro, 5.01 µM (active); in experiment [2], 1.76 µM (active).

As for `Cc1cn([C@H]2C=C[C@@H](CO)O2)c(=O)[nH]c1=O`, the Potency result with Tov112D is “inactive”. Further, the activity, negative = cell killing in experiment [1] (setting [6]) is -6.16% (inactive); in experiment [1] (setting [7]) it was -7.24% (inactive); in experiment [1] (setting [8]) it was -20.7% (inactive); in experiment [1] (setting [5]), -21.2% (inactive). Moreover, in experiment [3], the max response is 0.921% (inactive) and -1.01% (inactive) and -5.21% (inactive). Further, in experiment [4], the call was inactive.

For the molecule `CN1CCN2c3ccccc3Cc3ccccc3C2C1` (configuration not stated), the activity, negative = cell killing in experiment [1] (setting [5]) was -2.24% (inactive). Besides, the figures for the Potency (in experiment [1] (tumour line A); in experiment [1] (tumour line D); in the experiment on astro) were 11.2 µM (active), 20 µM (active) and 20 µM (active), respectively.

In the case of `CC#C[C@]1(O)CC[C@H]2[C@@H]3CCC4=CC(=O)CCC4=C3[C@@H](c3ccc(N(C)C)cc3)C[C@@]21C`, the Potency entry with Tov112D was “inactive”. Further, in experiment [4], the outcome was inactive.

In the case of `O=c1[nH]cc(F)c(=O)[nH]1`, the Potency result in the experiment with Tov112D was “inactive”. In addition, the activity, negative = cell killing in experiment [1] (setting [6]) was -26.1% (inactive); in experiment [1] (setting [8]), -11.3% (inactive); in experiment [1] (setting [5]) it was -29.9% (inactive). Besides, in experiment [4], the result was inactive.

Regarding `CC(C)NCC(O)c1ccc(O)c(O)c1` (configuration not stated), the Potency result in the experiment with Tov112D is “inactive”. In addition, the results for the activity, negative = cell killing in experiment [1] (setting [6]), in experiment [1] (setting [7]) and in experiment [1] (setting [5]) were -7.24% (inactive), 4.85% (inactive) and 7.09% (inactive), respectively. For the same molecule, the max response in experiment [3] is -3.83% (inactive) and 3.86% (inactive).

For `CN(C)CCC=C1c2ccccc2C=Cc2ccccc21`, the activity, negative = cell killing in experiment [1] (setting [5]) is 15.9% (inactive). In addition, in experiment [1] (tumour line A), the Potency was 14.1 µM (active). Also, the Potency result in the experiment with astro was “inactive”.

`COc1ccccc1N1CCN(CC(O)COc2cccc3ccccc23)CC1` (configuration not stated): in experiment [1] (setting [5]), the activity, negative = cell killing was -13.1% (inactive). Also, in experiment [1] (tumour line A), the Potency was 12.6 µM (active).

As for `NC12CC3CC(CC(C3)C1)C2`, the Potency entry in the experiment on Tov112D and with astro was “inactive” throughout. Further, the activity, negative = cell killing was -22.3% (inactive) in experiment [1] (setting [6]), 14.4% (inactive) in experiment [1] (setting [8]) and 2.2% (inactive) in experiment [1] (setting [5]).

On to `COc1ccccc1OCC(O)CN1CCN(CC(=O)Nc2c(C)cccc2C)CC1` (configuration not stated), for which the Potency result with Tov112D and in the experiment with astro was “inactive” each time. Also, the activity, negative = cell killing is -2.09% (inactive) in experiment [1] (setting [6]), -4.68% (inactive) in experiment [1] (setting [7]) and -16.2% (inactive) in experiment [1] (setting [5]).

With `O=C1N(c2ccccc2)c2ccccc2C1(Cc1ccncc1)Cc1ccncc1`, the Potency entry in the experiment on Tov112D and in the experiment on astro was “inactive” each time. Besides, the activity, negative = cell killing in experiment [1] (setting [6]) was -5.15% (inactive); in experiment [1] (setting [7]), -2.7% (inactive); in experiment [1] (setting [5]) it was -22.5% (inactive).

As to `CN(C)CCCN1c2ccccc2CCc2ccc(Cl)cc21`, the activity, negative = cell killing in experiment [1] (setting [5]) is -8.66% (inactive). Further, the figures for the Potency in experiment [1] (tumour line A), in experiment [1] (tumour line B) and in experiment [1] (tumour line D) were 5.01 µM (active), 20 µM (active) and 12.6 µM (active), respectively.
